Assay results published in PubChem BioAssay.
Activity calls are given as the source filed them.

Assay: growth modulation of vineyard yeast isolate – strain RM11-1a, OD600, basal, 24 h, primary screen (AID 1177);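 further: cultures grown under basal conditions with no added stressor; test concentration not given here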
Conditions: S. cerevisiae RM11-1a growth, OD600, 24 h; higher = more signal, called active from +8 up or from −8 down

z-score, inactive:
C=CCN1C(=O)[C@@]2(Cc3ccccc31)N=C(c1ccc(OCCCO)cc1)O[C@H]2c1ccccc1 1.4
CC(C)C(O)C1C=CC2C(=O)N(c3ccccc3)C(=O)C2N1Nc1ccc([N+](=O)[O-])cc1 (stereo not drawn) -0.0749
COC(=O)[C@H](Cc1ccccc1)N[C@@H](/C=C/C1CC1)[C@H](O)Cc1ccccc1 0.584
O=C1O[C@H](c2ccccc2)[C@H](c2ccccc2)N2[C@H]1[C@@H](C(=O)N1CCCCCCC1)[C@]1(C(=O)Nc3ccc(C#CC4=CCCCC4)cc31)[C@H]2c1ccc(OCCO)cc1 0.6
CCOC(=O)C[C@H]1[C@H](OC(=O)c2ccc(C(=O)c3ccccc3)cc2)[C@@H](NC(=O)c2ccccc2)c2cc(OCCCO)ccc2N1C(=O)Cc1ccc(OC)cc1 0.17
COc1ccc([Si](C)(C)[C@H]2[C@H](CCO)O[C@@]3(C(=O)N(Cc4ccc(N(C=O)c5ccccc5)cc4)c4ccccc43)[C@@H]2C)cc1 4.71
CC(C)c1ccc(NN2C(C(O)c3ccc(B(O)O)cc3)C=CC3C(=O)N(c4ccccc4)C(=O)C32)cc1 (stereo not drawn) 0.728
COc1ccc(CCNC(=O)[C@@]2(Sc3ccc(C)cc3)CC(=O)N(C3Cc4ccccc4C3)[C@@H]2c2ccc(CO)cc2I)cc1 1
COCCOC(=O)N1C(=O)[C@@]2(c3ccccc31)[C@H](c1ccc(O)cc1)N1[C@H](c3ccccc3)[C@H](c3ccccc3)OC(=O)[C@H]1[C@@H]2C(=O)Nc1nc2ccccc2s1 0.941
C=C(C(=O)CC[C@@H](OC(=O)c1cccnc1)c1ccccc1OCCO)C(C)C -0.337
NCCCCCNC(=O)[C@@H]1C[C@@H]2C(=O)N[C@@H](Cc3ccccc3)C(=O)N2[C@@H]1c1ccc(O)cc1 -0.56
CCCCCCc1nc(-c2ccc(OC)nc2)cc2c1[Si](C(C)C)(C(C)C)O[C@H]2c1ccccc1 0.056
C[N+](C)(C)CCCCNC(=O)[C@@H]1C[C@@H]2C(=O)N[C@@H](Cc3ccccc3)C(=O)N2[C@@H]1c1cccc(OCCO)c1 0.145
COc1cc2c(cc1O)C(c1cccs1)N(C)CC2 (stereo not drawn) -0.225
C[C@@]1([C@@H](NC(=O)c2ccc(-c3ccccc3)cc2)c2ccc(Cl)cc2)C[C@H]1C1CCCCC1 2
Cc1ccc(S[C@]2(C(=O)O)CC(=O)N(C(C)C)[C@@H]2c2ccc(CO)cc2I)cc1 -2.76
CN1C(=O)C2C=CC(C(O)C3CC=CCC3)N(N(c3ccccc3)c3ccccc3)C2C1=O (stereo not drawn) 0.595
O=C1NC(=O)C2C1C=CC(C(O)c1cccs1)N2Nc1ccc(Cl)cc1Cl (stereo not drawn) 1.45
C=CCC(OC(C)=O)[C@@H]1[C@@H](N(Cc2ccc(-c3ccccc3)cc2)C(=O)Cc2ccc(OC)cc2)c2cc(OCCCO)ccc2N1C(=O)Cc1ccc2ccccc2c1 (stereo partly drawn) -0.726
CC(C)C[C@@H]1NC(=O)[C@@H]2C[C@H](C(=O)NCc3ccc(F)cc3)[C@H](c3cccc(OCCO)c3)N2C1=O -0.694
C=CCC(OC(C)=O)[C@@H]1[C@@H](N(Cc2ccc(-c3ccccc3)cc2)C(=O)c2cccc3ccccc23)c2cc(OCCCO)ccc2N1C(=O)c1ccc(-c2ccccc2)cc1 (stereo partly drawn) -0.768
CCCC[C@H]1OB(O)C[C@H]2C1=C(COC)Cn1c(=O)n(-c3ccccc3)c(=O)n12 0.523
O=C1NC(=O)C2C1C=CC(C(O)c1cc(C(F)(F)F)cc(C(F)(F)F)c1)N2Nc1ccccn1 (stereo not drawn) 0.0176
CC1CC/C=C\[C@H]2OC34C=CCN(Cc5ccccc5)C(=O)[C@H]3N(CCCO)C(=O)[C@@H]4C2C(=O)O1 (stereo partly drawn) -0.52
C=C(CC1([C@@H](NP(=O)(c2ccccc2)c2ccccc2)[C@H]2C[C@@H]2CCCC)CC1)c1ccccc1 0.753
CC(C)N1C(=O)c2ccccc2[C@](C)(C(=O)NCCN2CCOCC2)[C@@H]1c1ccc(CO)cc1 1.41
[N-]=[N+]=NCc1ccccc1[C@@H]1OC(c2ccc(OCCCO)cc2)=N[C@]1(Cc1ccccc1)C(=O)NCC(O)CO (stereo partly drawn) -0.0888
Cc1ccc(S[C@]2(C(=O)NCCCN(C)C)CC(=O)N(Cc3ccccc3C(F)(F)F)[C@@H]2c2ccc(CO)cc2)cc1 -0.329
